According to paper PMC8384837, “Expanding the binding specificity for RNA recognition by a PUF domain”:

Each sequence was assayed against PUM1 PUF domain R5-RRT (Homo sapiens, UniProt Q14671 828-1176, C1007R;Q1011T) (assay: yeast three-hybrid, YBZ-1, SC-Leu-His + 0.5 mM 3-AT, 4 days). Conditions: tags: N-Gal4 AD-HA kept; label: inside an RPR1-promoter hybrid RNA with tandem MS2 sites; ssRNA.
Sequence of PUM1 PUF domain R5-RRT (Q14671 828-1176 C1007R/Q1011T): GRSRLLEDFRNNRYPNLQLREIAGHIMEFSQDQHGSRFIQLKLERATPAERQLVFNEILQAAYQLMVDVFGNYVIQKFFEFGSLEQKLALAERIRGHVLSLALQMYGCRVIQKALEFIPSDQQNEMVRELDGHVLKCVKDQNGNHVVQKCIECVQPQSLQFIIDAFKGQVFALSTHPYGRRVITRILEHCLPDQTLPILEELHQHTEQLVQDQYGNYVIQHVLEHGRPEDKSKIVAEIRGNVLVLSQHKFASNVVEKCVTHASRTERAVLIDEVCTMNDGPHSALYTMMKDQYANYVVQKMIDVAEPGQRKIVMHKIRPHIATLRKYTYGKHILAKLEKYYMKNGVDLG
Procedure, shortened: (§1)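 A centromeric plasmid in strain YBZ-1 co-expressed Pumilio-1 PUF domain libraries, randomized at the three base-contacting residues of each repeat, with matching RNA elements; the strain carries a LexA–MS2 coat fusion and a HIS3 reporter. After four days on SC-Leu (input) or SC-Leu-His + 0.5 mM 3-AT (selection), the repeat regions were PCR-amplified and Illumina-sequenced. The interaction score is the log change in variant frequency from input to selection, using log2 and a pseudocount of 1 where absent.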
With “GGCUAGAACUAGUGGAUCCCCCGGCGCCCGGCGGCUCGAGCCCGGGUAAGUGUCAAUAGUCUGCAUGCCGCCGGGCGCCAUGCCUGCAGGUCGACUCUAGAAAACAUG” the binding signal was 4.59 log2 enrichment (interaction score). In the case of “GGCUAGAACUAGUGGAUCCCCCGGCGCCCGGCGGCUCGAGCCCGGGUAAGUGUGAAUAGUCUGCAUGCCGCCGGGCGCCAUGCCUGCAGGUCGACUCUAGAAAACAUG”, the binding signal is reported as 1.02 log2 enrichment (interaction score). For “GGCUAGAACUAGUGGAUCCCCCGGCGCCCGGCGGCUCGAGCCCGGGUAAGUGUAAAUAGUCUGCAUGCCGCCGGGCGCCAUGCCUGCAGGUCGACUCUAGAAAACAUG”, the binding signal was 0.94 log2 enrichment (interaction score).

These sequences were tested against PUM1 PUF domain R3-IWR (Homo sapiens, UniProt Q14671 828-1176, C935I;R936W;Q939R) in the same assay as above. Conditions: tags: N-Gal4 AD-HA kept; label: inside an RPR1-promoter hybrid RNA with tandem MS2 sites; ssRNA.
Sequence of PUM1 PUF domain R3-IWR (Q14671 828-1176 C935I/R936W/Q939R): as the sequence (Q14671 828-1176 C1007R/Q1011T) above, with C108I, R109W, Q112R, R180C, T184Q counted along it
Procedure, shortened: as §1
In the case of “GGCUAGAACUAGUGGAUCCCCCGGCGCCCGGCGGCUCGAGCCCGGGUAAGUGUAAUUAGUCUGCAUGCCGCCGGGCGCCAUGCCUGCAGGUCGACUCUAGAAAACAUG”, the binding signal is reported as 3.7 log2 enrichment (interaction score). “GGCUAGAACUAGUGGAUCCCCCGGCGCCCGGCGGCUCGAGCCCGGGUAAGUGUAAGUAGUCUGCAUGCCGCCGGGCGCCAUGCCUGCAGGUCGACUCUAGAAAACAUG” was tested, and the binding signal was 4.57 log2 enrichment (interaction score). In the case of “GGCUAGAACUAGUGGAUCCCCCGGCGCCCGGCGGCUCGAGCCCGGGUAAGUGUAAAUAGUCUGCAUGCCGCCGGGCGCCAUGCCUGCAGGUCGACUCUAGAAAACAUG”, the binding signal is reported as 3.61 log2 enrichment (interaction score).
